# The source made the active and inactive calls.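 The calls were made as follows, unless noted: active = visual image review flags a hit and inhibition of aggregation exceeds 20%; inconclusive = visual hit but inhibition at or below 20%; inactive = no hit on visual image review.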
# How the values were obtained:
# [1] = inhibitors of TNFa-induced NFkB p65 translocation, primary screen, imaging, HUVEC, MLSMR starter and 10KST1 sets (AID 438;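 active = inhibition above 20% together with a positive visual image hit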;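 also: compound added about 3h40 before a 20 min TNFalpha stimulation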;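 as to inhibition: signal is the nuclear over cytoplasmic p65 intensity ratio per well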); details: HUVEC TNFa-induced p65 nuclear translocation; cell count: measured here: nuclei count (cytotoxicity indicator), at 2.08 µM; inhibition: at 2 µM, stronger effect = higher value, 0% TNFa-plus-vehicle, 100% no-TNFa wells
# [2] = reduction of polyQ htt aggregates in cells – imaging, exon1htt(103Q)mCFP cells, high-content imaging, primary screen (AID 483); details: exon1htt(103Q)mCFP cell line, aggregate imaging, at 2 µM; inhibition of aggregation: stronger effect = higher value; nuclei count: measured here: cell count, toxicity;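 also: compound exposure lasted 3 days before fixation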;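 as to nuclei count: percent of the per-plate median nuclei count of sample wells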
# [3] = endothelial E-selectin expression blockers – imaging, HUVEC, immunofluorescence, MLSMR starter and 10KST1 sets, primary screen (AID 487;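 active = visually confirmed hit in the image check and inhibition above 20%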;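 as to inhibition: signal is fraction of cell area covered by stained E-selectin grains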;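 as to nuclei count: 100% = median nuclei count of all wells on the same plate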); details: HUVEC TNFalpha-induced E-selectin immunofluorescence imaging, at 2 µM; inhibition: stronger effect = higher value; nuclei count: measured here: cell number, toxicity
# [4] = target: Voltage-gated potassium channel subunit beta-2 (Rattus norvegicus) (UniProt P62483); assay: inhibitors of rat Kvbeta2 reductase activity – biochemical, NADPH fluorescence, primary screen (AID 622;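 active = fluorescence slope higher than the sample average by over 3 SD, cut at about -0.22 in these data, passing the limit was not always enough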;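 also: slope of raw intensity against log time taken from 70 to 1610 s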); details: recombinant KvBeta, 4-cyanobenzaldehyde reduction, at 10 µM, stronger effect = higher value
# Sequence of Voltage-gated potassium channel subunit beta-2 (Rattus norvegicus) (P62483 whole entry, looked up): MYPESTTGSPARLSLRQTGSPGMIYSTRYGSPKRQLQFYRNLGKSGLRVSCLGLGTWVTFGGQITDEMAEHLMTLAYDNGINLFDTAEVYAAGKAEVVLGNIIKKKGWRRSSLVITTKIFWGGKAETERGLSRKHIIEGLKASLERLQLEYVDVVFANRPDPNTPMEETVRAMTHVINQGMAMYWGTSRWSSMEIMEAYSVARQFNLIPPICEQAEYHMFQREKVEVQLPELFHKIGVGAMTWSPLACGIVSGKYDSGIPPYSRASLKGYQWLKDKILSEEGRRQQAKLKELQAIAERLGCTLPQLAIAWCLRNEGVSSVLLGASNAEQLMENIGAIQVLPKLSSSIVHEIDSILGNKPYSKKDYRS
# [5] = target: Voltage-gated potassium channel subunit beta-2 (Rattus norvegicus) (UniProt P62483); assay: enhancers of rat Kvbeta2 NADPH turnover – biochemical, NADPH fluorescence, primary screen (AID 623;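 active = NADPH fluorescence slope more negative than the mean of all samples by about 3 SD, 99.7% confidence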;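 also: fluorescence intensity change per second fitted from 20 to 320 s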); details: Recombinant KvBeta, NADPH fluorescence decrease slope, 10 min; at 10 µM; stronger effect = lower value
# [6] = target: Alpha-2C adrenergic receptor (Homo sapiens) (UniProt P18825); assay: compounds altering alpha2C-coupled GIRK flux – cell-based, HEK293 alpha2C/GIRK1/2, thallium flux, primary screen (AID 624;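 active = fluorescence slope after compound addition differing from the mean of all screened samples at 99.7% confidence, in either direction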;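 also: slope of fluorescence ratio to pre-addition baseline per second over 15 to 24 s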); details: thallium flux BTC fluorescence, at 10 µM, actives lie on both sides
# Sequence of Alpha-2C adrenergic receptor (Homo sapiens) (P18825 whole entry, looked up): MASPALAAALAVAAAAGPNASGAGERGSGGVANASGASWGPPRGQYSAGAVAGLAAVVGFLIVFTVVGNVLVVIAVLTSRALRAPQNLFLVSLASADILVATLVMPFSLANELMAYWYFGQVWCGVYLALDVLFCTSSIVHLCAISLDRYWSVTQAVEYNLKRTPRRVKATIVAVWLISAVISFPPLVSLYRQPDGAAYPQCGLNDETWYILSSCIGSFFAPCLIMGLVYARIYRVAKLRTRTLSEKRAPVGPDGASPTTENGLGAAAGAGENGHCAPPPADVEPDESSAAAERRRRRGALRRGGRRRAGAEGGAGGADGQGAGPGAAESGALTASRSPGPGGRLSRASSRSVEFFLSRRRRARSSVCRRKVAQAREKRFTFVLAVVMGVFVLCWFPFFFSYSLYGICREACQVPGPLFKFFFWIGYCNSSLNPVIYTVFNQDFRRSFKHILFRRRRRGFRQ
# [7] = blockers of RIG-like receptor reporter activation – cell-based, Sendai virus stimulus, luciferase, 10K MLSCN set, TLR/RLR signaling modifier project, primary screen (AID 602276;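 active = inhibition at or above 50% at 10 µM; inactive = inhibition below 50%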;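 also: firefly luciferase from ISG56 promoter only with Renilla not read in this screen; 0% = Sendai virus plus DMSO and 100% = medium plus DMSO without virus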); details: HEK293 RL24 IRF3 luciferase reporter, at 10 µM, stronger effect = higher value
# [8] = TLR3 IRF3 reporter activation blockers – cell-based, poly I:C stimulus, luciferase, 10K MLSCN set, primary screen (AID 602277;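 active = inhibition of the reporter signal at or above 50%; inactive = inhibition below 50%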); details: HEK293-TLR3 RL24 IRF3 luciferase reporter, at 10 µM, stronger effect = higher value
Structure (SMILES),cell count [1],inhibition [1],inhibition of aggregation [2],nuclei count [2],inhibition [3],nuclei count [3],fluorescence slope [4],NADPH fluorescence slope [5],slope [6],inhibition [7],inhibition [8]
COc1ccc(NC(=O)C2CCCN2S(=O)(=O)c2cccc3cccnc23)c(OC)c1 (stereo not drawn),645,-8.6% (inactive),2.8% (inactive),77.7%,-59.6% (inactive),103%,-0.626 (inactive),2.3e-06 (inactive),0.00652 (inactive),1.34% (inactive),38.4% (inactive)
Cc1cccc(N2CCN(C(=O)Cn3nc(Cc4ccncc4)c4ccccc4c3=O)CC2)c1C,895,-5.5% (inactive),14.3% (inactive),103%,-72% (inactive),118%,-0.563 (inactive),-4.2e-05 (inactive),0.00577 (inactive),4.52% (inactive),5.5% (inactive)
O=C(O)C1CCCN1S(=O)(=O)c1ccc2ccccc2c1 (stereo not drawn),609,-3.4% (inactive),-2.3% (inactive),89.5%,-83.6% (inactive),106%,-0.627 (inactive),-2e-06 (inactive),0.00297 (inactive),-1.98% (inactive),-11.3% (inactive)
Nn1c(SCC(=O)NC2CCCCC2)nnc1-c1ccc(Cl)cc1,376,0.7% (inactive),-1.9% (inactive),106%,-114% (inactive),108%,-0.472 (inactive),6.9e-06 (inactive),0.00502 (inactive),14.6% (inactive),19% (inactive)
CC(C)COc1ccc(C2NC(=O)NC2=O)cc1 (stereo not drawn),718,-10.2% (inactive),-12.5% (inactive),117%,74.1% (inactive),91.5%,-0.452 (inactive),-2.2e-05 (inactive),0.00367 (inactive),1.04% (inactive),19.9% (inactive)
CCCCC(=O)NCCc1ccc(S(N)(=O)=O)cc1,555,10.7% (inactive),1.1% (inactive),101%,-35% (inactive),88.9%,-0.412 (inactive),-5.1e-05 (inactive),0.0057 (inactive),3.38% (inactive),10.4% (inactive)
CC(=O)Nc1ccc(S(=O)(=O)NCc2csc(-c3cccnc3)n2)cc1,356,-10.2% (inactive),-11.8% (inactive),108%,-19.2% (inactive),101%,-0.511 (inactive),-3.4e-05 (inactive),0.00545 (inactive),9.95% (inactive),22.2% (inactive)
O=C(CCCCCN1C(=O)CCC1=O)NCc1ccccc1,581,-15.5% (inactive),-2% (inactive),106%,-64.5% (inactive),105%,-0.605 (inactive),-4.8e-05 (inactive),0.00553 (inactive),12.6% (inactive),24.6% (inactive)
CC(C)=CCCC(C)N(C=O)C(C)CCC=C(C)C (stereo not drawn),470,8.1% (inactive),4.3% (inactive),98.2%,-144% (inactive),126%,-0.598 (inactive),-1.6e-06 (inactive),0.00568 (inactive),10.3% (inactive),-8.14% (inactive)
CCOc1ccc(-c2cc(CCCC(=O)N3CCN(c4ccc(OC)cc4)CC3)no2)cc1,513,0.7% (inactive),23.7% (inactive),61%,-0.1% (inactive),86%,-0.614 (inactive),2.2e-05 (inactive),0.00539 (inactive),11% (inactive),24.1% (inactive)
COc1ccccc1NC(=O)CSc1nnc(Cc2cccn2C)n1-c1ccc(F)cc1,508,-7.5% (inactive),30.2% (inactive),86.3%,-51.1% (inactive),113%,-0.529 (inactive),-2.1e-05 (inactive),0.00524 (inactive),11.3% (inactive),37.8% (inactive)
COc1cccc(C2CC(c3ccc(C)cc3)n3nc(N)nc3N2)c1 (stereo not drawn),510,-0.9% (inactive),-5.2% (inactive),106%,-34.1% (inactive),106%,-0.615 (inactive),-2.8e-06 (inactive),0.00794 (inactive),9.08% (inactive),24.7% (inactive)
CCOc1cc(C(=O)NCc2ccncc2)cc(OCC)c1OCC,596,1.6% (inactive),3.9% (inactive),100%,-121% (inactive),114%,-0.407 (inactive),-4.6e-05 (inactive),0.00658 (inactive),7.46% (inactive),18.3% (inactive)
CCCCCSc1nc2c(cnn2-c2ccccc2)c(=O)[nH]1,241,-4.9% (inactive),-3.4% (inactive),100%,-35.9% (inactive),125%,-0.399 (inactive),-5.4e-05 (inactive),0.00382 (inactive),11.4% (inactive),27.5% (inactive)
COC(=O)CCC(=O)Nc1ccc(S(=O)(=O)N2CCCCCC2)cc1,743,16.7% (inactive),-20.5% (inactive),97.4%,34.8% (inactive),116%,-0.496 (inactive),-5.3e-05 (inactive),0.00616 (inactive),8.32% (inactive),24.1% (inactive)
CC(C)(C)SCCNC(=O)COc1ccc(Cl)cc1,237,3.4% (inactive),19.9% (inactive),83.8%,-272% (inactive),147%,-0.419 (inactive),1.6e-05 (inactive),0.00681 (inactive),-15.2% (inactive),-2.28% (inactive)
C=CCn1c(SCC(=O)NCCCC)nc2scc(-c3ccco3)c2c1=O,650,-6.7% (inactive),2.2% (inactive),120%,-4.2% (inactive),99.8%,-0.444 (inactive),-3.5e-05 (inactive),0.00561 (inactive),19.3% (inactive),28.9% (inactive)
Cc1c(C(=O)N2CCOCC2)oc2ccc(S(=O)(=O)N3CCCC3)cc12,729,-14.1% (inactive),4.5% (inactive),106%,-31.7% (inactive),105%,-0.518 (inactive),-7.1e-05 (inactive),0.00624 (inactive),-1.69% (inactive),2.47% (inactive)
O=C(NCc1cccnc1)c1ccc2c(c1)OCO2,415,10.5% (inactive),-7.2% (inactive),103%,4.1% (inactive),110%,-0.53 (inactive),3.1e-05 (inactive),0.00534 (inactive),-28.8% (inactive),-20% (inactive)
CN(C)C(=O)Cn1c(SCC(=O)NC2CCCCC2)nc2ccccc21,685,-3.1% (inactive),-19.2% (inactive),112%,-68.3% (inactive),146%,-0.41 (inactive),6.1e-06 (inactive),0.00698 (inactive),5.56% (inactive),31.7% (inactive)
COc1ccc(N(CC(=O)NCCSC(C)(C)C)S(C)(=O)=O)c(OC)c1,387,-1.4% (inactive),12.9% (inactive),104%,-18.2% (inactive),120%,-0.537 (inactive),0.000155 (inactive),0.00708 (inactive),18.9% (inactive),20.9% (inactive)
CS(=O)(=O)N(CC(=O)N1CCc2ccccc2C1)c1ccc2c(c1)OCO2,262,1.6% (inactive),17% (inactive),97.2%,14.1% (inactive),77.8%,-0.481 (inactive),-5.5e-05 (inactive),0.00584 (inactive),11% (inactive),23.8% (inactive)
CC1=C(C)[N+](=O)C2CCCCC2N1[O-] (stereo not drawn),705,3.9% (inactive),13.8% (inactive),104%,58% (inactive),86.5%,-0.368 (inactive),-0.000147 (inactive),0.00784 (inactive),-0.132% (inactive),16.1% (inactive)
COc1ccc(CCNC(=O)CSCc2n[nH]c(=O)[nH]2)cc1OC,330,1.6% (inactive),-15.4% (inactive),99.5%,-97.5% (inactive),131%,-0.476 (inactive),-3.9e-05 (inactive),0.00502 (inactive),19.2% (inactive),24.3% (inactive)
O=C(c1c(Cl)nc2sccn12)N(C(=O)c1c(Cl)nc2sccn12)c1ccc(Cl)cn1,819,3.8% (inactive),-20.1% (inactive),103%,-97.4% (inactive),126%,-0.465 (inactive),7.2e-06 (inactive),0.00593 (inactive),-31.5% (inactive),-77.8% (inactive)
Cc1ccccc1-c1nc(CN2CCC(C(=O)NC3CCN(Cc4ccccc4)CC3)CC2)c(C)o1,612,3.7% (inactive),-89.7% (inactive),107%,13% (inactive),108%,-0.561 (inactive),-3e-05 (inactive),0.0054 (inactive),-19.2% (inactive),78% (active)
CN(C(=O)c1ccccn1)c1nnc(-c2cccnc2)s1,622,-8.7% (inactive),11.2% (inactive),93.2%,-52.7% (inactive),106%,-0.489 (inactive),-5.1e-05 (inactive),0.0044 (inactive),0.693% (inactive),-16.2% (inactive)
CCOC(=O)C1CCN(Cc2ccc(OC)c(C)c2OC)CC1,313,-1.3% (inactive),-10.2% (inactive),107%,-41.2% (inactive),108%,-0.539 (inactive),-2.1e-05 (inactive),0.00556 (inactive),-3.21% (inactive),7.91% (inactive)

# Reference: PubChem BioAssay
